Results on 27 molecules are retold here after PubChem BioAssay (EPA / NIEHS).

A short description of experiment [1]: ATG_GLI_CIS: Attagene CIS-FACTORIAL HepG2 Assay for human Zinc Finger Protein GLI1 (AID 2282945). To be noted: HepG2, Attagene cis-factorial reporter mRNA, GLI element; actives raise or lower the signal. A digest of the protocol:
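Transiently transfected HepG2 cells report endogenous transcription factor activity via cis-element-driven reporter units. After 24 h compound exposure, reporter mRNA was measured by RT-PCR with capillary electrophoresis; bidirectional fitting against DMSO baseline.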

The nature of experiment [2]: ATG_GRE_CIS: Attagene CIS-FACTORIAL HepG2 Assay for human Glucocorticoid Response Elements (GRE) (AID 2282947). To be noted: HepG2 GRE cis-reporter, Attagene multiplex mRNA; actives raise or lower the signal. A digest of the protocol: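 Fluorescence intensity of reporter-specific cDNA fragments, separated by capillary electrophoresis, provides the signal. Constructs carry cis-regulating promoters in transiently transfected HepG2 liver cells; 24 h incubation; fitting is bidirectional against DMSO.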

Experiment [3] can be described thus: ATG_ISRE_CIS: Attagene CIS-FACTORIAL HepG2 Assay for human Interferon Regulatory Factor 1 (IRF1) binding to an Interferon-Stimulated Response Element (ISRE) (AID 2282948). To be noted: HepG2 ISRE cis-reporter (Attagene), mRNA transcription readout; actives raise or lower the signal. A digest of the protocol: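 Signal reflects induction or loss of ISRE-linked reporter mRNA in transiently transfected HepG2 cells after a 24 h treatment, detected by fluorescent RT-PCR fragments on capillary electrophoresis and normalised to DMSO.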

Experiment [4] in a line: ATG_M_32_CIS: Attagene CIS-FACTORIAL HepG2 Assay for M32 Transcription Factor (Internal Marker) (AID 2282949).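 Further: background control marker of the multiplexed CIS panel rather than a real target.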 To be noted: HepG2 Attagene cis-factorial M32 reporter, mRNA; actives raise or lower the signal. The essentials: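 HepG2 human liver cells transiently transfected with cis-promoter-driven multiple reporter transcription units, dosed 24 h. Reporter mRNA quantified by RT-PCR, FAM-labelled primer extension, HpaI digest and capillary electrophoresis; bidirectional fit versus DMSO baseline.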

Experiment [5] in a line: ATG_M_06_CIS: Attagene CIS-FACTORIAL HepG2 Assay for M06 Transcription Factor (Internal Marker) (AID 2282950). As to conditions: HepG2 Attagene CIS-FACTORIAL M06 internal marker reporter; actives raise or lower the signal. The essentials: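 Fluorescence-labelled RT-PCR products from cis-promoter reporter units, cut with HpaI and resolved by capillary electrophoresis, give the signal. Cells are human HepG2, dosed for 24 h. Serves as background control, fitted relative to DMSO.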

The target in experiment [6] is Hypoxia-inducible factor 1-alpha (Homo sapiens) (UniProt Q16665). Description: ATG_HIF1a_CIS: Attagene CIS-FACTORIAL HepG2 Assay for human Hypoxia Inducible Factor 1 (HIF1A) (AID 2282951). To be noted: HepG2 Attagene cis-factorial HIF1a reporter transcription; actives raise or lower the signal. A digest of the protocol:
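HepG2, transient cis-reporter library, 24 h dosing. RNA → RT (oligo dT) → PCR → 6-FAM primer extension → HpaI → CE. Bidirectional curve fit vs DMSO.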

For experiment [7], the target named is Hepatocyte nuclear factor 6 (Homo sapiens) (UniProt Q9UBC0). Description: ATG_HNF6_CIS: Attagene CIS-FACTORIAL HepG2 Assay for human Hepatocyte Nuclear Factor 6 (HNF6) (AID 2282952). To be noted: HepG2 Attagene cis-factorial HNF6 reporter transcription; actives raise or lower the signal. A digest of the protocol:
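Activity values derive from bidirectional fitting against DMSO of reporter mRNA levels, measured by capillary electrophoresis of labelled RT-PCR products from HepG2 cells exposed 24 h.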

Experiment [8] deals with Heat shock factor protein 1 (Homo sapiens) (UniProt Q00613). Description: ATG_HSE_CIS: Attagene CIS-FACTORIAL HepG2 Assay for human Heat Shock Transcription Factor 1 (HSE) (AID 2282953). As to conditions: HepG2 HSE cis-reporter, Attagene RNA transcription; actives raise or lower the signal. A digest of the protocol: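 After a 24 h incubation with test chemical, transfected HepG2 cells were harvested for RNA; reporter transcripts were measured by RT-PCR and capillary electrophoresis. Values reflect gain or loss of signal relative to DMSO.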
Chain of Heat shock factor protein 1 (Homo sapiens) (Q00613 whole entry, looked up): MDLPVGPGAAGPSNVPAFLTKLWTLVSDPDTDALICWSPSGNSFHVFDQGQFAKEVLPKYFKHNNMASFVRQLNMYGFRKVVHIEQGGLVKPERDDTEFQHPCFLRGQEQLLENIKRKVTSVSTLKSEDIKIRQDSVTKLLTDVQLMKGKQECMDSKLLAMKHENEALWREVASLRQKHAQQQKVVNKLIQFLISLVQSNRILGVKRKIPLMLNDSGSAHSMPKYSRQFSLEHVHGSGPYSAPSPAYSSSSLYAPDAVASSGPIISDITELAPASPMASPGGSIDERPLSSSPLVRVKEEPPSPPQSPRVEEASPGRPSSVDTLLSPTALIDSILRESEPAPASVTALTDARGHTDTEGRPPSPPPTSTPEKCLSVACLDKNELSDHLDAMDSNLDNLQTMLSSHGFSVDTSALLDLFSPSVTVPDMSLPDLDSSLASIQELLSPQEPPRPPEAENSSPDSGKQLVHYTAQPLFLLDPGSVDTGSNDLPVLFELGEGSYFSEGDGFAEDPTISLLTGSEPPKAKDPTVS

The nature of experiment [9]: ATG_MRE_CIS: Attagene CIS-FACTORIAL HepG2 Assay for human Metal Responsive Element (MRE) (AID 2282954). To be noted: HepG2 MRE cis-reporter transcription, Attagene multiplex; actives raise or lower the signal. The essentials:
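Measured here is mRNA induction from an MRE cis-element reporter in HepG2 after 24 h, quantified by fluorescence of labelled RT-PCR products on capillary electrophoresis; gain- and loss-of-signal fits use DMSO as baseline.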

Each structure is given as a SMILES string. Activity calls are given as the source filed them. How the source made its calls: active means hit-call score of the fitted dose curve at least 0.9, where 1 is the maximum; inactive means score below 0.9.

Chain of Hepatocyte nuclear factor 6 (Homo sapiens) (Q9UBC0 whole entry, looked up): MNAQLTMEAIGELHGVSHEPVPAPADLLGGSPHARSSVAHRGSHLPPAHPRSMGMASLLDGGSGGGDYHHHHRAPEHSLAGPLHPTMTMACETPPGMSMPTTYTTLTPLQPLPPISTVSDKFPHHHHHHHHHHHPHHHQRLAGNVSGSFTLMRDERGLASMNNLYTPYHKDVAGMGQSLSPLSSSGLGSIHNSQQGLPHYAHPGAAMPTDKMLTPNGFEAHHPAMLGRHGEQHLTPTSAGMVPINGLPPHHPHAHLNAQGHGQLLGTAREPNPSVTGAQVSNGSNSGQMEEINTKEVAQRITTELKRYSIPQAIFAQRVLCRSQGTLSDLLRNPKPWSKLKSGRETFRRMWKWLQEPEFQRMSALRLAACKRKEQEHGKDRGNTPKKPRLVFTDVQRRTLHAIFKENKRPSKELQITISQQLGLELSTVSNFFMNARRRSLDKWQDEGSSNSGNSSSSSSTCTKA
Chain of Hypoxia-inducible factor 1-alpha (Homo sapiens) (Q16665 whole entry, looked up): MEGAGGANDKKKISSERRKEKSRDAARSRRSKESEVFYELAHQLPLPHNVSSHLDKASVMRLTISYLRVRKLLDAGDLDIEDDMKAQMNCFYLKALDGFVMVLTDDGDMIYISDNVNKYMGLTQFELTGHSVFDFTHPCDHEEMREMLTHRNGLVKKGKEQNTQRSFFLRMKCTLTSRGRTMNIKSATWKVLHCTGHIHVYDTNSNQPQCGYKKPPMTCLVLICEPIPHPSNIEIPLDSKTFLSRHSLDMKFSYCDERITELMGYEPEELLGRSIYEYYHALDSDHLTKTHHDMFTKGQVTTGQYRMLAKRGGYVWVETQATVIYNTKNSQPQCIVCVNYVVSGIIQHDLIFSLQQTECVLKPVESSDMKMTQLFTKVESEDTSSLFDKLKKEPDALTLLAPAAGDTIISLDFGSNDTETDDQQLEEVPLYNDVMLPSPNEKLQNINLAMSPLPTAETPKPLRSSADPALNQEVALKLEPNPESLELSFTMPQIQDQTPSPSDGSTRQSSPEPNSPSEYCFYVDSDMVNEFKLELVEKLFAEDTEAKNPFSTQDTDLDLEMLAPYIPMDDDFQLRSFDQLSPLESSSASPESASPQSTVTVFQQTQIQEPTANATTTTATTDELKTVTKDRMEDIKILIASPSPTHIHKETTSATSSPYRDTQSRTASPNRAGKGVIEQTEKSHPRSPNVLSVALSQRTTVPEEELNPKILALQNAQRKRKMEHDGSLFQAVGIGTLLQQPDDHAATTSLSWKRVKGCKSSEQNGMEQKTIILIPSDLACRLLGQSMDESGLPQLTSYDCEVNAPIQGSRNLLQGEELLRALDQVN

Turning to `CCc1occc(=O)c1O`, the outcome in experiment [1], in experiment [2], in [3], in [4], in [5] and in experiment [6] was inactive. The molecule was called inactive in experiment [7], in [8] and in experiment [9].
Turning to `O=C(O)CC(C(=O)O)S(=O)(=O)O` (stereo not drawn), the molecule was classed as inactive in experiment [1], in [2], in [3], in [4], in [5] and in [6]. Further, the outcome in [7], in experiment [8] and in experiment [9] was inactive.
In the case of `CC(=O)CC(=O)Nc1ccccc1C`, the molecule was called inactive in [1], in [2], in [3], in experiment [4], in experiment [5] and in [6]. Moreover, the outcome in experiment [7], in [8] and in [9] was inactive.
Broadly, the AC50 is the concentration giving half of the maximal activity seen. For the molecule `O=C(O[C@@H]1Cc2c(O)cc(O)cc2O[C@@H]1c1cc(O)c(O)c(O)c1)c1cc(O)c(O)c(O)c1`, the result in experiment [1], in experiment [2], in experiment [3], in experiment [4], in experiment [5] and in experiment [7] was inactive. Moreover, the molecule was called inactive in [8] and in experiment [9]. In addition, the concentration at half-maximal activity (AC50) in [6] is 26.8 µM (active).
In the case of `COc1cc(C)ccc1O`, the molecule was classed as inactive in experiment [1], in experiment [2], in experiment [3], in experiment [4], in [5] and in experiment [6]. For the same molecule, the result in experiment [7], in experiment [8] and in experiment [9] was inactive.
On to `CCCc1ccc(O)c(OC)c1`, for which the call in [1], in [2], in experiment [3], in experiment [4], in experiment [5] and in [6] was inactive. The call in experiment [7], in experiment [8] and in experiment [9] was inactive.
As to `CCCCCCCCCC(C)=O`, the molecule was classed as inactive in [1], in [2], in experiment [3], in [4], in experiment [5] and in [6]. In addition, the molecule was classed as inactive in [7], in experiment [8] and in experiment [9].
On to `N#Cc1ccc(C2CCCc3cncn32)cc1` (stereo not drawn), for which the outcome in experiment [1], in [2], in experiment [3], in experiment [4], in experiment [5] and in experiment [6] was inactive. For the same molecule, the molecule was called inactive in experiment [7], in [8] and in [9].
On to `CCC[Si](OC)(OC)OC`, for which the call in experiment [1], in experiment [2], in [3], in [4], in experiment [5] and in experiment [6] was inactive. In addition, the molecule was called inactive in experiment [7], in [8] and in [9].
`CC(C)CO`: the call in [1], in experiment [2], in experiment [3], in experiment [4], in experiment [5] and in experiment [6] was inactive. Moreover, the call in experiment [7], in [8] and in experiment [9] was inactive.
As to `c1ccc2c(c1)[nH]c1ccccc12`, the call in [1], in experiment [2], in experiment [3], in [4], in [5] and in experiment [6] was inactive. For the same molecule, the call in [7], in [8] and in experiment [9] was inactive.
For `O=C1CCCCCCCCCCCN1`, the molecule was classed as inactive in experiment [1], in experiment [2], in experiment [3], in experiment [4], in [5] and in experiment [6]. The outcome in experiment [7], in experiment [8] and in experiment [9] was inactive.
For the molecule `O=C(OCCc1ccccc1)c1ccccc1`, the result in experiment [1], in experiment [2], in [3], in experiment [4], in experiment [5] and in [6] was inactive. Also, the outcome in experiment [7], in experiment [8] and in experiment [9] was inactive.
Turning to `CCCC(CC)c1ccccc1` (stereo not drawn), the molecule was called inactive in [1], in experiment [2], in experiment [3], in experiment [4], in experiment [5] and in [6]. For the same molecule, the molecule was called inactive in experiment [7], in experiment [8] and in experiment [9].
Take `CCCCCCCO`: the molecule was called inactive in experiment [1], in experiment [2], in experiment [3], in [4], in experiment [5] and in [6]. For the same molecule, the outcome in [7], in [8] and in experiment [9] was inactive.
With `CC(C)OC(=O)c1ccccc1`, the call in experiment [1], in experiment [2], in [3], in [4], in [5] and in experiment [6] was inactive. The molecule was called inactive in experiment [7], in experiment [8] and in experiment [9].
As for `CC(C)(O)Cc1ccccc1`, the call in experiment [1], in experiment [2], in [3], in experiment [4], in experiment [5] and in [6] was inactive. Also, the result in experiment [7], in experiment [8] and in experiment [9] was inactive.
As for `CCCCCCC=O`, the molecule was called inactive in experiment [1], in experiment [2], in [3], in [4], in [5] and in experiment [6]. For the same molecule, the molecule was called inactive in experiment [7], in experiment [8] and in experiment [9].
As for `CC1=NN(c2ccc(S(=O)(=O)O)cc2)C(=O)C1N=Nc1ccccc1` (stereo not drawn), the call in experiment [1], in experiment [2], in experiment [3], in experiment [4], in experiment [5] and in experiment [6] was inactive. Moreover, the molecule was called inactive in [7], in [8] and in [9].
Take `c1ccc2cnccc2c1`: the call in experiment [1], in experiment [2], in experiment [3], in experiment [4], in experiment [5] and in experiment [6] was inactive. Moreover, the molecule was called inactive in experiment [7], in experiment [8] and in experiment [9].
Turning to `O=C(Cl)c1c(Cl)c(Cl)c(C(=O)Cl)c(Cl)c1Cl`, the molecule was classed as inactive in experiment [1], in [2], in experiment [3], in experiment [4], in experiment [5] and in [6]. For the same molecule, the molecule was called inactive in [7], in experiment [8] and in experiment [9].
Turning to `CC(=O)C(C)C`, the molecule was classed as inactive in [1], in [2], in [3], in experiment [4], in experiment [5] and in experiment [6]. Further, the call in experiment [7], in experiment [8] and in experiment [9] was inactive.
As for `COc1ccc(-c2coc3cc(O)cc(O)c3c2=O)cc1`, the molecule was classed as inactive in [1], in experiment [2], in [3], in experiment [4], in experiment [5] and in experiment [6]. For the same molecule, the result in experiment [7] was inactive. For the same molecule, the figures for the AC50 in experiment [8] and in experiment [9] were 174 µM (active) and 138 µM (active), respectively.
On to `CCCCC1CCC(=O)O1` (stereo not drawn), for which the result in [1], in experiment [2], in experiment [3], in experiment [4], in experiment [5] and in experiment [6] was inactive. In addition, the outcome in [7], in experiment [8] and in [9] was inactive.
Turning to `CCCCOCC(C)O` (stereo not drawn), the molecule was called inactive in experiment [1], in experiment [2], in experiment [3], in [4], in [5] and in experiment [6]. The result in experiment [7], in experiment [8] and in [9] was inactive.
For `Fc1ccc(Br)cc1`, the call in experiment [1], in experiment [2], in [3], in experiment [4], in [5] and in [6] was inactive. Besides, the molecule was called inactive in experiment [7], in experiment [8] and in experiment [9].
Consider `CC(C)COC(=O)CC(C(=O)OCC(C)C)S(=O)(=O)O` (stereo not drawn), for which the call in [1], in experiment [2], in [3], in experiment [4], in [5] and in experiment [6] was inactive. For the same molecule, the molecule was classed as inactive in [7], in experiment [8] and in experiment [9].
